Shown are actives, neighbours in structure and some others; about 1.8% of the full set was active somewhere.
PfHsp40 yeast = rescue of yeast from PfHsp40 toxicity, primary screen, S. cerevisiae, ATP luminescence | hit rate 0.68% among 340,000 | S. cerevisiae expressing PfHsp40, growth rescue | AID 504582, 2011 | growth rescue, % at 12.5 µM; in the data active = growth rescue above about 28%, passing the limit was not always enough;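 also: yeast W303a lacking pdr1 and pdr3 grown in galactose medium; growth measured after three days at 30 °C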
MazEF act = activators of E. coli MazEF toxin-antitoxin RNase, primary screen, biochemical, fluorescence, uHTS. Endoribonuclease toxin MazF (Escherichia coli (strain K12)), P0AE70. FAM/BHQ RNA-DNA oligo cleavage fluorescence, 5 h. activation, % at 20 µM. hit rate 0.32% among 350,000; in the data active = activation above about 50%
Target sequence (P0AE70 whole entry, looked up): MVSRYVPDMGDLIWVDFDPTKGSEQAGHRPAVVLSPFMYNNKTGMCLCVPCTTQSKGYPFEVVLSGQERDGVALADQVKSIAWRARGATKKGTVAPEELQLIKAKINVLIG
PriA SSB inh = inhibitors of Klebsiella pneumoniae PriA binding to SSB C-terminal tail, primary screen, biochemical, AlphaScreen; hit rate 0.6% among 430,000; PriA–SSB C-terminal tail interaction (Klebsiella pneumoniae); inhibition, % at 33 µM; AlphaScreen SSBct-PriA binding, biotinylated peptide; in the data active = inhibition mostly above about 37%, no sharp cut-off; inactive = mostly below about 20%
PrP UTR inh = inhibition of PrP 5' UTR reporter expression | cell-based PrP 5' UTR mRNA reporter, plate reader | inhibition, % (concentration not given with the values) | hit rate 0.35% among 340,000 | AID 488862, 2010; in the data active = inhibition above about 52%
PrPC TRFRET = inhibitors of human cell surface prion protein PrPC, primary screen, cell-based, TR-FRET; Major prion protein (Homo sapiens), P04156; TR-FRET read-out; inhibition, % at 13.8 µM; hit rate 0.43% among 370,000; AID 720596, 2013; in the data active = inhibition above about 24%
A number is an active result; - = inactive; ? = inconclusive; . = no result given; + = active, no number; ! = repeats disagree.

SMILES	PfHsp40 yeast	MazEF act	PriA SSB inh	PrP UTR inh	PrPC TRFRET
Cc1cccc(CCN=c2c([N+](=O)[O-])nn(-c3ccccc3)n2O)c1	-	-	39.5	-	-
Cc1sc(NC(=O)CSc2n[nH]c(N)n2)c(C#N)c1C	-	52.7	-	-	-
CC(C)n1c(O)c(C=C2C=NN=C2c2ccccc2)sc1=S	.	.	-	.	.
Cc1ccc(C(=O)NCCn2cc(SC(=N)N)c3ccccc32)cc1	.	.	39	.	.
CCCOc1ccc(N)cc1N	-	-	52	-	-
CN(C)CCCN(C(=O)c1ccc(S(=O)(=O)N2CCc3ccccc32)cc1)c1nc2ccc(F)cc2s1	-	-	46.0!	-	-
O=c1cc(-c2ccc(O)cc2)oc2c1ccc1ccccc12	-	-	-	-	-
CC(=O)c1c(C)nc2ccc(Br)cc2c1-c1ccccc1	-	-	-	-	-
Cc1cc(=O)oc2cc(OCC(=O)NC3(C#N)CCCCC3)c(Cl)cc12	-	-	-	-	-
NC(=O)C1CCN(C(=O)c2cc(-c3ccc(Cl)cc3)nc3ccccc23)CC1	-	-	-	-	-
COCc1nc(-c2ccccn2)n[nH]1	.	.	68	.	.
c1ccc(-c2cn3nc(-c4ccccc4)cnc3n2)cc1	-	-	-	-	-
Cn1c(=S)[nH]c(=O)c2ncc(=O)[nH]c21	-	-	-	-	-
O=C(/C=C/c1cccs1)Nc1nc(-c2ccccn2)cs1	.	.	66.0	.	.
COc1ccc(NC(=O)COC(=O)c2ccc(-n3cnnn3)cc2)cc1Cl	-	-	-	-	-
COc1ccc(CC(=O)Nc2cccc(-c3csc(C)n3)c2)cc1	-	-	-	-	-
Cn1c(SCC(=O)N2CCc3ccccc3C2)nnc1-c1cccs1	-	-	-	-	-
O=C(CSCc1ccccc1)NCCn1ccnc1-c1ccccn1	.	.	-	.	.
CCN(C(C)=O)c1cnc(C=NNC(N)=S)c2ccccc12	82	-	-	-	-
CN1C=CC=C/C1=C(/C#N)c1nc(-c2ccc(Cl)cc2)cs1	.	.	134	.	.
O=C(Nc1ccccc1[N+](=O)[O-])C(=O)N1CCN(c2ccccc2F)CC1	.	.	36.0	.	.
COc1cccc(-c2cc(C(=O)Nc3cc(C)n(Cc4ccc(Cl)cc4)n3)no2)c1	-	51	-	-	-
O=C(Nc1nc(-c2ccccn2)cs1)c1ccc(Cl)cc1[N+](=O)[O-]	.	.	110	.	.
CCN1CCN(C2=CC3=CC(=C(C#N)C#N)CCC3CC2)CC1 (stereo not given)	-	+	-	-	.
CCOC(=O)C1(C)C(=NNc2ccccc2Cl)C(=O)C(=O)N1c1ccccc1 (stereo not given)	.	.	-	.	.
SMILES	PfHsp40 yeast	MazEF act	PriA SSB inh	PrP UTR inh	PrPC TRFRET
O=C(NC(=S)N1CCN(c2ccc(C(F)(F)F)cc2[N+](=O)[O-])CC1)c1cccs1	122.4	-	51.2	-	-
Cc1ccc(S(=O)(=O)N2CCN(Cc3nc4sc(C)c(C)c4c(=O)[nH]3)CC2)cc1	-	88	-	-	-
O=C(Cn1ncccc1=O)N1CCN(c2ccc(-c3ccccn3)nn2)CC1	.	.	130	.	.
S=C(NCCSCc1ccc(Cl)c(Cl)c1)Nc1ccccc1	-	-	-	-	-
CCCC(=O)NC(c1ccc(Cl)cc1)c1ccc2cccnc2c1O (stereo not given)	?	-	-	-	-
CC1=CC(=O)C(C(C)C)=C/C1=N/OS(=O)(=O)c1ccccc1	346	-	.	-	-
CC1=CC(=O)C=C(C)C1=NOS(=O)(=O)c1ccccc1	335	-	-	-	-
CCOC(=O)C1=C(C)N=c2s/c(=C/c3ccccc3)c(=O)n2C1c1ccc(OC)c(OC)c1 (stereo not given)	-	84.7	.	-	-
CCCCCCn1c(=O)c(C(=O)Nc2ncccc2C)c(O)c2ccccc21	145	-	-	-	-
CC1CN(Cc2ccc(C(=O)Nc3nc(-c4ccccn4)cs3)cc2)CC(C)O1 (stereo not given)	.	.	114.5	.	.
CCCC12CN3CC(C)(CN(C1)C3c1cccs1)C2=O (stereo not given)	.	-	-	.	-
CCCCNc1c(-c2ccc(SC(C)CC)cc2)nc2ccccn12 (stereo not given)	209.2	-	-	-	-

Source: PubChem BioAssay
